This is a sample that favours compounds with a hit; in the whole collection about 3% have one here.
OvCa metastasis: Primary qHTS assay for Inhibitors of ovarian cancer metastasis using an organotypic tumor microenvironment (TME) model | SKOV3ip1-GFP adhesion/invasion on 3D omental model, fluorescence | Potency, µM (top dose mostly 45.8 µM), actives largely listed as inhibitors | 46,000 tested, 0.1% active | AID 1963576, 2024; note: nearly all actives have a fitted effect of over 65% in size
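Adhesion/invasion was scored as fixed GFP-labeled SKOV3ip1 cell counts (488/509 nm), normalized to DMSO and tomatine controls. Cancer cells in serum-free medium, with four compound doses (0.36-46 umol/L), sat 2 hr at RT then 16 hr at 37 C on a 48 hr fibroblast/mesothelial/ECM culture.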
PMP22 txn: Cell-based coincidence reporter assay to measure PMP22 gene transcription in S16 Pmp22-F2sN cells - Primary screen; S16 Pmp22-F2sN Schwann cells, FLuc/NLuc coincidence luminescence, 24 h; Potency, µM (top dose mostly 57.5 µM), most hits filed as inhibitors; 43,000 tested, 2% active; active = clear falling dose curves in both reporters; inconclusive = both reporters move, but less clearly or upward; inactive = either reporter flat; the % is the NLuc reporter signal
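Luminescent read-out of sequential FLuc and NLuc signals from a reporter embedded in the Pmp22 3' UTR of S16 Schwann cells, taken after 24 h compound exposure at 37C; compounds reducing both signals score as inhibitors of expression.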
mTORC1 inh: Acumen qHTS Assay for Inhibitors of the mTORC1 Signaling Pathway in MEF (Tsc2-/-, p53-/-) Cells: Sytravon. 44,000 tested, 0.78% active. Potency, µM (titrated, usually from 38.3 µM), hits mostly inhibitors. Tsc2-/- p53-/- MEF, phospho-rpS6 immunofluorescence/PI, 24 h. AID 493208, 2011; note: nearly all actives have a fitted effect of over 50% in size
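Readout is phospho-S6 Alexa 488 signal normalized to PI per well, reported as % active cells with thresholds set from rapamycin (7.5 nM) and DMSO controls. Cells: Tsc2-/-, p53-/- MEFs, 24 hrs compound at 37 C; PI cell number serves as viability.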
S16 F2sN tox: Cell viability qHTS assay in S16 Pmp22-F2sN cells; Potency, µM (doses to about 57.5 µM), usual class: cytotoxic; 43,000 tested, 0.48% active; AID 1508642, 2021; S16 Pmp22-F2sN Schwann cells (luciferase reporters placed in the Pmp22 gene) viability, CellTiter-Glo, 24 h; note: nearly all actives have a fitted effect of over 65% in size
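CellTiter-Glo counter-screen, qHTS, 1536-well. Cells: S16(c9) Pmp22-F2sN, 500-1,000/well in DMEM + 10% FBS. Cpd 23 nL pin transfer, 24 h, 37C/5% CO2. Read: luminescence, CCD imager.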
p53null 39C tox: qHTS Screen for Compounds that Selectively Target Cancer Cells with p53 Mutations: Cytotoxicity of p53 Null Cells at the Nonpermissive Temperature; Potency, µM (highest dose often 46.1 µM), hits mostly cytotoxic; AID 904, 2007; H1299 p53-null (neo) cells, 39C, ATPlite viability, 24 h; 55,000 tested, 0.97% active; note: nearly all actives have a fitted effect of over 50% in size
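Temperature-shift cytotoxicity format: compound titrations on p53-null or A138V-expressing H1299 cells held 24 hr at 39C, cell ATP then measured, AC50 from Hill model.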
p53null 32C tox: qHTS Screen for Compounds that Selectively Target Cancer Cells with p53 Mutations: Cytotoxicity of p53 Null Cells at the Permissive Temperature; H1299-neo p53 null cells, ATP luminescence, 24 h, 32C; Potency, µM (highest dose often 46.1 µM), actives largely listed as cytotoxic; 55,000 tested, 0.62% active; AID 903, 2007; note: nearly all actives have a fitted effect of over 55% in size
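Luminescent ATP readout gave cell viability of p53-null H1299-neo cells after a 24 h compound exposure at the permissive 32C. Titrations ran up to 46 uM, and AC50s were fitted with the standard Hill equation.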
Large screens that a line does not name were inactive. Unless noted, calls come from the whole dose curve; as a rule, active = well fitted curve in the direction sought with a large enough effect; inconclusive = small, poorly fitted or top-dose-only effect, or another doubt; inactive = no such curve, though single readings can be large; an effect the other way counts as inactive or inconclusive.

Clc1ccc(C(Cn2ccnc2)OCc2ccc(Sc3ccccc3)cc2)c(Cl)c1 (centres undefined)	none (no result: PMP22 txn, mTORC1 inh, S16 F2sN tox, p53null 39C tox, p53null 32C tox)
COc1ccc(-c2noc(-c3cccc(OC)c3OC)n2)cc1	p53null 39C tox 18µM, p53null 32C tox 13µM
O=C(OCC#CCSc1nnc(-c2cccc3ccccc23)o1)c1cc2ccccc2s1	none (no result: PMP22 txn, mTORC1 inh, S16 F2sN tox, p53null 39C tox, p53null 32C tox)
O=C(O)[C@H](CC(=O)N1C[C@@H]2CCCC[C@H]2C1)Cc1ccccc1	none (no result: PMP22 txn, mTORC1 inh, S16 F2sN tox, p53null 39C tox, p53null 32C tox)
CCn1c(C(=O)NCc2ccc(OC)cc2)cc2sc(Cl)cc21	p53null 32C tox inconclusive
Cc1ccc(Cl)cc1N1CCN(CCCNc2ncnc3onc(-c4ccc(F)cc4)c23)CC1	PMP22 txn 18µM, S16 F2sN tox inconclusive
CCCc1nn2cc(-c3ccc(C)c(C)c3)nc2s1	p53null 39C tox 10µM, p53null 32C tox 7.9µM
NC(=O)N1CCC(CC(=O)N2CCC([C@H]3c4ncc(Br)cc4CCc4cc(Cl)cc(Br)c43)CC2)CC1	none (no result: PMP22 txn, mTORC1 inh, S16 F2sN tox, p53null 39C tox, p53null 32C tox)
Cc1ccc(C(=O)N(CCCN)[C@@H](c2nc3cc(Cl)ccc3c(=O)n2Cc2ccccc2)C(C)C)cc1	none (no result: PMP22 txn, mTORC1 inh, S16 F2sN tox, p53null 39C tox, p53null 32C tox)
CCCCN1C(=O)C(O)(c2c(C)[nH]c3ccccc23)c2cc(Br)ccc21 (centres undefined)	OvCa metastasis inconclusive, PMP22 txn inconclusive, mTORC1 inh inconclusive, p53null 39C tox inconclusive
Cc1ccc(-c2[nH]c3ccccc3c2SCCNC(=O)c2ccc(S(=O)(=O)N(C)C)cc2)cc1	PMP22 txn inconclusive, S16 F2sN tox inconclusive
COC(=O)c1c(SCC(=O)Nc2cccc(C(F)(F)F)c2)[nH]c2ccccc2c1=O	S16 F2sN tox inconclusive, p53null 39C tox 3.2µM, p53null 32C tox inconclusive
CCc1ccccc1NC(=O)C(=O)NCCc1sc(-c2cccc(F)c2)nc1C	PMP22 txn inconclusive
CC(C)(C)n1ncc2c(=O)n(CC(=O)c3ccccc3)cnc21	p53null 39C tox 13µM (no result: OvCa metastasis, PMP22 txn, mTORC1 inh, S16 F2sN tox)
COc1ccc(NC(=O)CCn2c(=O)c3cccn3c3cccnc32)cc1Cl	none
Cc1cccc(-n2ncc3c(Nc4c(C)cc(C)cc4C)ncnc32)c1	mTORC1 inh inconclusive
CC(C)(OCc1nn(Cc2ccccc2)c2ccccc12)C(=O)O	none (no result: PMP22 txn, mTORC1 inh, S16 F2sN tox, p53null 39C tox, p53null 32C tox)
COc1ccc(N2CCN(C(=O)c3ccc4c(=O)n(CCc5ccc(OC)c(OC)c5)c(=O)[nH]c4c3)CC2)cc1	PMP22 txn 13µM, S16 F2sN tox inconclusive
COc1ccc(-c2ccc3c(N4CCOC[C@H]4C)nc(N4CCOC[C@H]4C)nc3n2)cc1CO	none (no result: PMP22 txn, mTORC1 inh, S16 F2sN tox, p53null 39C tox, p53null 32C tox)
Cc1nc(Nc2n[nH]c3c2CN(C(=O)N[C@H](CN(C)C)c2ccccc2)C3(C)C)c2sccc2n1	none (no result: PMP22 txn, mTORC1 inh, S16 F2sN tox, p53null 39C tox, p53null 32C tox)
Cc1c(-c2nc(-c3ccccc3F)no2)nnn1-c1cc(F)ccc1F	PMP22 txn inconclusive, p53null 39C tox 3.2µM, p53null 32C tox inconclusive
COC(=O)c1c(SCC(=O)Nc2cccc(Cl)c2C)[nH]c2ccccc2c1=O	p53null 39C tox 10µM
CCCCN1C(=O)C(O)(c2c(C)[nH]c3ccccc23)c2ccccc21 (centres undefined)	PMP22 txn 19µM, mTORC1 inh inconclusive, S16 F2sN tox inconclusive
CCn1c(=O)c2c(nc(C=Cc3ccc(OC)c(OC)c3)n2C)n(CC)c1=O	none (no result: PMP22 txn, mTORC1 inh, S16 F2sN tox, p53null 39C tox, p53null 32C tox)
COc1ccc(NC(=O)c2cnc[nH]2)cc1	p53null 39C tox 7.9µM, p53null 32C tox 18µM

Screening data deposited in PubChem by National Center for Advancing Translational Sciences (NCATS).
